Results as given in PubChem BioAssay (NCATS).
Results filed as inconclusive are left out. A call without a number means that no potency is given here. Activity calls are given as the source filed them. Calls come from the whole dose curve; as a rule, active = well fitted inhibition curve with a large enough effect; inconclusive = small, poorly fitted or top-dose-only effect; inactive = no such curve, though single readings can be large or run the other way.

Assays:
[1] = test system: Zika virus NS2B-NS3 protease (unlinked complex); experiment: Primary screen GU Rhodamine qHTS for Zika virus inhibitors: Unlinked NS2B-NS3 protease assay (AID 1347159); settings: Recombinant ZIKV NS2B-NS3 protease, Rhodamine110 substrate fluorescence; series mostly up to 107 µM; note: nearly all actives have a fitted effect of over 60% in size
Procedure, shortened: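 Buffer 10 mM Tris-HCl pH 8.0, 0.01% Tween 20. Unlinked protease 25 nM; compound preincubation 15 min, RT, protected from light. Substrate Rhod110, 1.5 microM; ~15% conversion in 15 min.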

[2] = test system: Zika virus NS2B-NS3 protease (linked construct); experiment: Primary screen NINDS Rhodamine qHTS for Zika virus inhibitors (AID 1347160); settings: purified NS2B-NS3 protease, Rhodamine110 substrate fluorescence; series mostly up to 33.1 µM; note: nearly all actives have a fitted effect of over 55% in size
Procedure, shortened: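 Aprotinin served as in-plate control. Conditions: 25 nM linked NS2B-NS3, pH 8.0 Tris buffer, titrated compounds, 15 min preincubation and 15 min reaction with 1.5 microM Rhod110 substrate at room temperature.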

In the case of `C=C(C)C(O)COc1ccc(CC(=O)O)cc1` (configuration not stated), the Potency [1] is reported as “inactive” and the Potency [2] is reported as “inactive”.

`CC(=O)O[C@@H]1C(=O)C(C)=C(CCC(C)CC(=O)O)[C@@]2(C)CCCC(C)(C)C12` (some centres not stated) was tested, and the Potency [1] was “inactive” and the Potency [2] was “inactive”.

In the case of `COc1ccc(C(=O)CC(=O)O)c2c1C=CC(C)(C)O2`, the Potency [1] is reported as “inactive” and the Potency [2] is reported as “inactive”.

In the case of `COC(=O)c1ccc(OC)cc1O[C@@H]1O[C@H](CO[C@@H]2OC[C@@H](O)[C@H](O)[C@H]2O)[C@@H](O)[C@H](O)[C@H]1O`, the Potency [1] is reported as “inactive” and the Potency [2] is reported as “inactive”.

`CC(C)C1C(OC(=O)/C=C/c2ccccc2)CC2(C)OC2CCC2(C)OC2C1O` (configuration not stated) was tested, and the Potency [1] was “inactive” and the Potency [2] was “inactive”.

In the case of `COC(=O)C1=COC(O[C@@H]2O[C@H](CO)[C@@H](O)[C@H](O)[C@H]2O)C2C(C)C(=O)CC12` (some centres not stated), the Potency [1] is reported as “inactive” and the Potency [2] is reported as “inactive”.

In the case of `Cc1oc2nc3c(c(NC(=O)CN4CCCC4=O)c2c1C)CCCC3`, the Potency [1] is reported as “inactive” and the Potency [2] is reported as “inactive”.

In the case of `Cc1c(F)cc(C(=O)NC2CC2)cc1-c1ccc(C(=O)NCC(C)(C)C)cn1`, the Potency [1] is reported as “inactive” and the Potency [2] is reported as “inactive”.

For `CC1(C)OC(=O)CC(O)C2(C)C1CC(=O)C1(C)C2C(O)CC2(C)C(c3ccoc3)OC(=O)C3OC321` (configuration not stated), the Potency [1] was “inactive” and the Potency [2] was “inactive”.

`CCCC1=CC2=C(CO1)C(=O)C(C)(O)C(OC(=O)c1c(C)cc(OC)cc1O)C2` (configuration not stated) was tested, and the Potency [1] was “inactive” and the Potency [2] was “inactive”.

In the case of `CN1C(=O)N(c2cc(Cl)cc(Cl)c2)C(=O)[C@@]1(C)Cc1ccc(Br)cc1`, the Potency [1] is reported as “inactive” and the Potency [2] is reported as “inactive”.

In the case of `CC(=O)O[C@@H]1CC2C(C)(C)C(=O)C=C[C@]2(C)C2CC[C@]3(C)C(=CC(=O)[C@@H]3c3ccoc3)[C@@]21C` (some centres not stated), the Potency [1] is reported as “inactive” and the Potency [2] is reported as “inactive”.

With `COc1ccc(CCc2nc3cc(-c4c(C)noc4C)ccc3n2C[C@H](C)N2CCOCC2)cc1Cl` the Potency [1] was “inactive” and the Potency [2] was “inactive”.

For `C[C@@H]1C[C@@H](O)[C@@]23CO[C@]2(CO)CCC[C@@H]3[C@@]12C[C@@H](c1ccoc1)OC2=O`, the Potency [1] was “inactive” and the Potency [2] was “inactive”.

With `CNc1nc(C)nc(N[C@H]2CCC[C@@H](C(=O)NCc3ccc(C#N)cc3C(F)(F)F)C2)n1` the Potency [1] was “inactive” and the Potency [2] was “inactive”.

In the case of `C[C@@H]1C(=O)O[C@H](C)[C@H]1C[C@@H](O)[C@](C)(O)[C@H]1CC[C@@]2(O)C3=CC(=O)[C@@H]4C[C@@H](O)[C@@H](O)C[C@]4(C)C3CC[C@]12C` (some centres not stated), the Potency [1] is reported as “inactive” and the Potency [2] is reported as “inactive”.

In the case of `COc1cc(/C=C/C(=O)OC[C@H]2O[C@@H](OC3OC=C(C(=O)O)C4C(O)CC(C)(O)C34)[C@H](O)[C@@H](O)[C@@H]2O)cc(OC)c1O` (some centres not stated), the Potency [1] is reported as “inactive” and the Potency [2] is reported as “inactive”.

For `O=C(O)Cc1cn([C@@H]2OC[C@@H](O[C@@H]3O[C@H](CO)[C@@H](O)[C@H](O)[C@H]3O)[C@H](O)[C@H]2O[C@@H]2O[C@H](CO)[C@@H](O)[C@H](O)[C@H]2O)c2ccccc12`, the Potency [1] was “inactive” and the Potency [2] was “inactive”.

With `COc1cccc(CN(C(=O)CC(C)(C)C)C2CC(C(=O)N3CCNCC3)N(Cc3ccc4c(c3)OCO4)C2)c1` (configuration not stated) the Potency [1] was “inactive” and the Potency [2] was “inactive”.

For `C=C1C(OC(C)=O)[C@@]23CCC4[C@](C)(C(=O)O)CCC[C@@]4(C)[C@]2(O)CC[C@H]1C3` (some centres not stated), the Potency [1] was “inactive” and the Potency [2] was “inactive”.

In the case of `CCOC(=O)CSc1nc2c(sc3ccccc32)c(=O)n1CCCN1CCCC1`, the Potency [1] is reported as “inactive” and the Potency [2] is reported as “inactive”.

With `C=C1CC[C@]2(C(=O)O[C@@H]3O[C@H](CO)[C@@H](O)[C@H](O)[C@H]3O)CC[C@]3(C)C(=CCC4[C@@]5(C)C[C@H](O)[C@@H](O[C@@H]6O[C@H](C(=O)O)[C@@H](O)[C@H](O)[C@H]6O)[C@](C)(C=O)C5CC[C@]43C)C2C1` (some centres not stated) the Potency [1] was “inactive” and the Potency [2] was “inactive”.

In the case of `C=C[C@H]1[C@H](O[C@@H]2O[C@H](CO)[C@@H](O)[C@H](O)[C@H]2O)OC=C2C(=O)N3Cc4c([nH]c5ccccc5c4=O)[C@@H]3C[C@H]21`, the Potency [1] is reported as “inactive” and the Potency [2] is reported as “inactive”.

In the case of `COc1ccc(CCC(=O)c2c(O)cc(O[C@@H]3O[C@H](CO)[C@@H](O)[C@H](O)[C@H]3O[C@@H]3O[C@@H](C)[C@H](O)[C@@H](O)[C@H]3O)cc2O)cc1O`, the Potency [1] is reported as “inactive” and the Potency [2] is reported as “inactive”.

`C[C@@H]1O[C@@H](O[C@@H]2[C@@H](O)[C@H](O[C@H]3[C@H](O[C@H]4CC[C@@]5(C)C(CC[C@]6(C)C5CC=C5[C@@H]7CC(C)(C)CC[C@]7(C(=O)O[C@@H]7O[C@H](CO)[C@@H](O)[C@H](O)[C@H]7O)CC[C@]56C)C4(C)C)O[C@H](C(=O)O)[C@@H](O)[C@@H]3O)OC[C@H]2O)[C@H](O)[C@H](O)[C@H]1O` (some centres not stated) was tested, and the Potency [1] was “inactive” and the Potency [2] was “inactive”.

In the case of `CCOC(=O)c1ccc(NC2CCCCC2)c(N)c1`, the Potency [1] is reported as “inactive” and the Potency [2] is reported as “inactive”.
